# This is one part of a sample in which hits are shown more often than they occur.
# 12-LOX inh: inhibitors of human 12S-lipoxygenase ALOX12 | Potency, µM (series often up to 108 µM), for inactives: at the highest dose activity change, negative = inhibition, hits mostly inhibitors | 580,000 compounds, 1.1% hits | P18054 | purified 12hLO, xylenol orange hydroperoxide absorbance; further: potency means the concentration at half of the fitted maximal effect
# Target sequence (P18054 whole entry, looked up): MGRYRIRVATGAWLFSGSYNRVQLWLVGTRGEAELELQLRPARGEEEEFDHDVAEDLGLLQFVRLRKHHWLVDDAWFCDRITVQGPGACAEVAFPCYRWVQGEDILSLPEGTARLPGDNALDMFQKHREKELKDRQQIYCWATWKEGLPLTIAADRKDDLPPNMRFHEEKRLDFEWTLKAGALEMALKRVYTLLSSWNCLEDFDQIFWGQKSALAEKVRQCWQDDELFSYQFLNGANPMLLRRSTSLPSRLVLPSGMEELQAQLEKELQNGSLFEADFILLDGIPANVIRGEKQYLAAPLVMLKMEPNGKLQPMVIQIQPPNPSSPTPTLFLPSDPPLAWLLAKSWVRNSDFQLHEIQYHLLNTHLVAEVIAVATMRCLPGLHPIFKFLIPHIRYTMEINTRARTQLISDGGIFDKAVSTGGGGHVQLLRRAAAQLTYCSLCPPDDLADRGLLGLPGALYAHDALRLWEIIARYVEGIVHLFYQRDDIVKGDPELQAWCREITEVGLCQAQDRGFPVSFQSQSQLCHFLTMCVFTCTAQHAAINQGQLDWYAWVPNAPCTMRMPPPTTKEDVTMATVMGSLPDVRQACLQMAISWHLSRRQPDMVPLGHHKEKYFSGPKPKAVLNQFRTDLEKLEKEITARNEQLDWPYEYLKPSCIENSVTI
#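 Hydroperoxide product was detected by ferrous iron/xylenol orange as the 573 to 405 nm absorbance ratio. Arachidonic acid at 40 uM (final) was turned over for 30 min at room temperature by 150 nM human 12hLO, pH 7.0 Hepes buffer, after 15 min compound preincubation.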
# DT40 TDP1 no CPT: qHTS for Inhibitors of human tyrosyl-DNA phosphodiesterase 1 (TDP1): qHTS in cells in absence of CPT. Potency, µM (titrated, usually from 46.2 µM), for the others: at the highest dose activity change, negative = growth inhibition, hits mostly inhibitors. DT40 Tdp1-/- hTDP1 cells, no CPT, ATP luminescence, 48 h. 420,000 compounds, 15% hits; further: potency means the concentration at half of the fitted maximal effect; nearly all actives have a fitted effect of over 55% in size
#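 DT40 Tdp1-/-;hTDP1 cells, no CPT (DMSO vehicle only), 400 cells/well; compounds pin-transferred; ≥48 hr, 37 °C; CellTiter-Glo 30 min RT dark, luminescence read.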
# DT40 TDP1 CPT: growth inhibition of DT40 Tdp1-/-;hTDP1 cells with camptothecin (screen for TDP1 inhibitors). AID 686979. chicken DT40 Tdp1-/-;hTDP1 cells + 20 nM CPT, ATP luminescence, 48 h. Potency, µM (series often up to 46.2 µM), inactives show at the highest dose activity change, negative = growth inhibition, most hits filed as inhibitors. 420,000 compounds, 12% hits; further: potency means the concentration at half of the fitted maximal effect; nearly all actives have a fitted effect of over 55% in size
#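 Chicken DT40 Tdp1-/- cells stably complemented with human TDP1 were seeded at 400 cells/well in medium containing 20 nM camptothecin, exposed to pin-transferred compounds, and grown at 37 °C for at least 48 hr. Viability was read as ATP luminescence.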
# IL-1B inflam inh: inhibitors of inflammasome signaling (IL-1 beta secretion); THP-1 LPS/ATP IL-1B secretion, AlphaLISA, 16 h; active compounds read low; activity change, % at 57.5 µM; 360,000 compounds, 4.7% hits; AID 743279; in the data active means activity change below about -50%; inconclusive means mostly about -30% to -49%
#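 THP-1 cells pretreated 1 hr with compounds (up to 57.5 uM final), then stimulated with LPS (250 ng/mL final) plus ATP (1.25 mM final); secreted IL-1B measured by AlphaLISA after 16 hr, decreased signal indicating inhibition.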
# HT1080-NT tox: kills 2HG-producing HT-1080-NT fibrosarcoma cells | HT-1080-NT fibrosarcoma viability, CellTiter-Glo ATP luminescence, 48 h | Potency, µM (doses to about 46.1 µM), without a hit: at the top dose activity, negative = less viability, usual class: cytotoxic | 360,000 compounds, 1.6% hits;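 further: NT is the 2HG producing partner of a matched IDH1 knockdown line; potency means the concentration at half of the fitted maximal effect; 0% = DMSO-treated cells and -100% = media-only wells without cells; nearly all actives have a fitted effect of over 55% in size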
#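 HT-1080-NT; 750 cells/well; 5% FBS RPMI; 48 h compound, 37 degrees C; CellTiter-Glo luminescence; curve fitting and curve-class assignment.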
# HT1080 IDH1KD tx: toxicity to HT-1080 IDH1 knockdown cells (counter line). 360,000 compounds, 2% hits. AID 686971. Potency, µM (series often up to 46.1 µM), inactives show top-dose activity, negative = toxicity, actives largely listed as cytotoxic. HT-1080 IDH1 knockdown viability, ATP luminescence, 48 h;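 further: potency means the concentration at half of the fitted maximal effect; 0% = DMSO wells and -100% = cell-free medium wells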
#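 IDH1KD HT-1080 cells, 750/well, RPMI + 5% FBS; compound pinned after 2 h settling; 48 h, 37 °C; CellTiter-Glo luminescence; % activity normalised to DMSO and no-cell wells; curves fitted, classed by r2 and efficacy.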
# The depositor's hits bear a star; ? = inconclusive; . = no result given. Unless noted, the call rests on the fitted dose curve; in most records, active means well fitted curve in the direction sought with a large enough effect; inconclusive means small, poorly fitted or top-dose-only effect, or another doubt; inactive means no such curve, though single readings can be large; an effect the other way counts as inactive or inconclusive. Unless noted, on the % scale 0 is the no-effect control and ±100 the full control effect.
SMILES,12-LOX inh,DT40 TDP1 no CPT,DT40 TDP1 CPT,IL-1B inflam inh,HT1080-NT tox,HT1080 IDH1KD tx
CC(=O)Nc1ccc(-c2noc(-c3csc([C@@H]4C[C@H](O)[C@@H](CO)O4)n3)n2)cc1,-4%,-15%,-14%,-55*,?,7%
CCOc1ccccc1NC(=O)C1CCCN(S(=O)(=O)c2cccc3cccnc23)C1 (configuration not stated),283%,?,?,6,7%,2%
Cc1ccc(OCc2nc3ccccc3n2CCOc2ccc(Cl)cc2)cc1,-17%,18µM*,?,.,.,.
CCCS(=O)(=O)N1CCCN(C(=O)C2CC2)C(c2ccccc2)CC(=O)NCC1 (configuration not stated),14%,.,.,.,.,.
CCC(C)N1C(=O)S/C(=C/c2ccc3c(c2)n(C)c(=O)n3C)C1=O (configuration not stated),-6%,23µM*,23µM*,0,-24%,-27%
CCCCC(CC)C(=O)Nc1cccc(CC)c1 (configuration not stated),9%,.,.,.,.,.
CC(C)(C)C(=O)N1CCC2(C1)C(=O)N(CCc1ccccc1)c1ccccc12 (configuration not stated),20%,.,.,.,.,.
O=C(Nc1ccccc1-n1cncn1)C1CC(=O)N(c2ccccc2F)C1 (configuration not stated),22%,.,.,.,.,.
NNC(=S)NC1CC2CC1C1C=CCC21 (configuration not stated),-10%,?,9.2µM*,12,4%,4%
C=C1C(=O)[C@@]23[C@H](O)C[C@@H]4C(C)(C)CC[C@H](O)[C@@]4(C)[C@@H]2CC[C@@H]1[C@H]3O,18%,0.82µM*,1µM*,?,15µM*,13µM*
Cc1ccc(S(=O)(=O)Nc2ccc(S(=O)(=O)N3CCOCC3)cc2)cc1,126%,-3%,-8%,0,-10%,0%
CCN(CC)c1ccc(N=C2C=CC(=O)C=C2NC(C)=O)cc1,?,2.9µM*,5.2µM*,-72*,-8%,-18%
S=C1NC[C@H](CC2CCCCC2)N1CCCCC1CCCCC1,-125%,?,16µM*,4,12%,12%
Cc1ccc(S(=O)(=O)CCC(=O)c2ccc(O)cc2O)cc1,?,1.2µM*,1.8µM*,-8,-4%,3%
CCCCCn1c(CCNC(=O)c2cccc(C)c2)nc2ccccc21,-16%,18µM*,21µM*,.,.,.
CC(C)C[C@@H]1Cc2[nH][nH]c(=O)c2[C@H](C(C)C)O1,20%,-18%,?,0,-9%,?
Cc1cccc(C)c1NC(=S)NC(=O)c1ccc(Br)o1,45µM*,?,?,14,-9%,-8%
CCN(C(=O)Cc1nc(-c2ccc(OC)cc2)no1)c1cccc(Cl)c1,-7%,16µM*,?,.,.,.
Cc1cc(C)cc(N(C(=O)c2nsc(Cl)c2Cl)C(C(=O)NC2CCCC2)c2ccc(O)cc2)c1 (configuration not stated),-12%,?,-80%,-80*,-18%,?
Cc1nc2cc(Cl)ccc2cc1C(=O)NC1CCS(=O)(=O)C1 (configuration not stated),-15%,.,.,.,.,.
CC1CCC(N2CC(=O)N(C3CCCCC3)C(c3ccc(F)cc3)C2=O)CC1 (configuration not stated),-20%,-21%,4%,.,.,.
C[C@@H]1CN([C@@H](C)CO)C(=O)c2cc(Br)cnc2O[C@@H]1CN(C)C(=O)CN(C)C,9%,-16%,-2%,6,4%,15%
O=C(Nc1cnc(-c2ccc(Cl)cc2)nc1)c1cccs1,10%,.,.,.,.,.
C[N+]1(CC2COC(c3ccccc3)(C3CCCCC3)O2)CCCCC1 (configuration not stated),?,6µM*,-94%,.,.,.
O=C(CSc1nc2ccccc2c(=O)n1-c1ccc(F)cc1)Nc1ccc(N2CCOCC2)cc1,?,-26%,?,102,-1%,0%
SMILES,12-LOX inh,DT40 TDP1 no CPT,DT40 TDP1 CPT,IL-1B inflam inh,HT1080-NT tox,HT1080 IDH1KD tx
CNC(=O)c1sc2nc(-c3ccc(OC)cc3)cn2c1C,-14%,?,-10%,-15,13%,5%
C[C@H](O)[C@@H]1CN2CCc3ccc(N4CCOCC4)cc3[C@@H]2C[C@@H]1N(C)C(=O)c1ccco1,8%,.,.,.,.,.
O=C(CSc1nc(-c2ccco2)cc(C(F)(F)F)n1)Nc1cccnc1,10%,21µM*,?,22,?,?
CCCCc1c(-c2ccccc2OC)ncn1CCc1ccccc1OC,-18%,8.2µM*,12µM*,-100*,18µM*,13µM*
CC(NC(=O)CSc1nnnn1-c1ccc(O)cc1)c1ccc(-c2ccccc2)cc1 (configuration not stated),-11%,.,.,.,.,.
O=C(CSc1nc(-c2ccc(F)cc2)[nH]c1-c1ccccc1)NCC1CCCO1 (configuration not stated),-21%,16µM*,29µM*,.,.,.
CCNS(=O)(=O)c1ccc(S(=O)(=O)N(Cc2ccccn2)C2CCCCC2)cc1,-3%,-26%,-29%,-10,2%,-3%
N#CCCn1c(-c2ccccc2)c(-c2ccccc2)c2ccc3ccccc3c21,1%,.,.,.,.,.
CC(=O)Nc1ccc(N2CCCCC2)c(C(=O)Nc2cccc(C)c2)c1,?,9.2µM*,?,-6,-7%,?
Cc1ccc(NC(=O)CSc2nnc(COc3ccc(C#N)cc3)n2-c2ccccc2)cc1C,-1%,?,?,-3,-10%,-10%
Cc1cc(NC(=O)Cn2ccn3nc(-c4ccc(F)cc4)c(CO)c3c2=O)no1,16%,.,.,.,.,.
CCCN(Cc1ccccc1)C(=S)Nc1ccc(OCC)cc1,0%,18µM*,?,-58*,-24%,-13%
CCc1ccc(NC(=O)c2cnc(N3CCN(c4ccccn4)CC3)c3ccccc23)cc1,-22%,6.5µM*,7.3µM*,-19,-1%,-11%
O=C(Nc1ccccc1)Nc1cccc(Cl)c1Cl,?,?,?,-19,?,?
O=C(c1cccc(F)c1)N1CCOc2ccc(CN3CCc4ccccc4C3)cc2C1,-5%,.,.,.,.,.
CC(C)(C)n1nc2c(c1NC(=O)c1c(F)cccc1F)CS(=O)(=O)C2,-1%,7%,-5%,0,1%,2%
CCN1CCN(c2ccc(NC(=O)c3ccc(Cl)c(S(=O)(=O)N4CCCC4)c3)cc2)CC1,?,?,?,-10,?,?
CSc1ccc(Cn2c(C)c(C(=O)NCc3ccccc3C(F)(F)F)sc2=O)cc1,0%,?,?,.,6%,-29%
NNC(=O)CCCCCCCCCCOCCCCO,7%,13µM*,-21%,16,-18%,-22%
CCCn1cc(S(=O)(=O)c2ccc(C)cc2)c(=O)c2cc(F)c(N3CCCC3)cc21,?,-27%,?,.,.,.

# Screening results (PubChem BioAssay)
